In PubChem BioAssay (NCATS):
Several values for one entry are separate records, joined by “and”; a condition that tells them apart may be missing. Equal values may be shown once. Values without a mark were called inactive. Results filed as inconclusive are left out. A call without a number means that no potency is given here. Activity calls are given as the source filed them. Unless noted, calls follow the shape of the dose curve; as a rule, active = well fitted curve in the direction sought with a large enough effect; inconclusive = small, poorly fitted or top-dose-only effect, or another doubt; inactive = no such curve, though single readings can be large; an effect the other way counts as inactive or inconclusive.

What was measured:
[1] = tested on: NIH3T3; test: qHTS assay to identify novel small-molecules to repurpose for Merkel cell carcinoma treatment (AID 1296009); conditions: MCC and control cell lines, CellTiter-Glo viability, 72 h; at 44.8 µM (top of the series) unless noted; also: nearly all actives have a fitted effect of over 60% in size
Summary of the method: (§1)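 After compound transfer in DMSO, plates were kept 72 hr at 37 degree celsius. Luminescent ATP signal from CellTiter-Glo served as viability measure, normalized against DMSO and no-cell controls.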

[2] = tested on: UISO; test: as above; conditions: MCC and control cell lines, CellTiter-Glo viability, 72 h; series mostly up to 46 µM
Summary of the method: as §1

[3] = tested on: WaGa; test: as above; conditions: MCC and control cell lines, CellTiter-Glo viability, 72 h; series mostly up to 46 µM
Summary of the method: as §1

[4] = tested on: C33A; test: Primary qHTS to identify gynecologic anti-cancer compounds using libraries of approved drugs and bioactive compounds (AID 1345084); conditions: Gynecologic cancer cell panel viability, ATPlite luminescence, 48 h; series mostly up to 57.5 µM; also: nearly all actives have a fitted effect of over 55% in size
Summary of the method: (§2)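 Luminescence from the ATPlite ATP-monitoring reagent indicates viable cell number; lower signal means cytotoxicity. Cells received compound 16 h after seeding and were exposed for 48 h across five concentrations.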

[5] = tested on: CAOV3; test: as above; conditions: Gynecologic cancer cell panel viability, ATPlite luminescence, 48 h; series mostly up to 57.5 µM
Summary of the method: as §2

[6] = tested on: CASKI; test: as above; conditions: Gynecologic cancer cell panel viability, ATPlite luminescence, 48 h; series mostly up to 57.5 µM
Summary of the method: as §2

[7] = tested on: Es-2; test: as above; conditions: Gynecologic cancer cell panel viability, ATPlite luminescence, 48 h; series mostly up to 57.5 µM
Summary of the method: as §2

[8] = tested on: HeLa; test: as above; conditions: Gynecologic cancer cell panel viability, ATPlite luminescence, 48 h; series mostly up to 57.5 µM
Summary of the method: as §2

[9] = tested on: Hek293T; test: as above; conditions: Gynecologic cancer cell panel viability, ATPlite luminescence, 48 h, control line for the selectivity index; series mostly up to 57.5 µM
Summary of the method: as §2

[10] = tested on: JEG-3; test: as above; conditions: Gynecologic cancer cell panel viability, ATPlite luminescence, 48 h; series mostly up to 57.5 µM
Summary of the method: as §2

[11] = tested on: OV90; test: as above; conditions: Gynecologic cancer cell panel viability, ATPlite luminescence, 48 h; series mostly up to 57.5 µM
Summary of the method: as §2

[12] = tested on: PA-1; test: as above; conditions: Gynecologic cancer cell panel viability, ATPlite luminescence, 48 h; series mostly up to 57.5 µM
Summary of the method: as §2

[13] = tested on: SKOV3; test: as above; conditions: Gynecologic cancer cell panel viability, ATPlite luminescence, 48 h; series mostly up to 57.5 µM
Summary of the method: as §2

[14] = tested on: Tov-21-G; test: as above; conditions: Gynecologic cancer cell panel viability, ATPlite luminescence, 48 h; series mostly up to 57.5 µM
Summary of the method: as §2

[15] = tested on: Tov112D; test: as above; conditions: Gynecologic cancer cell panel viability, ATPlite luminescence, 48 h; series mostly up to 57.5 µM
Summary of the method: as §2

[16] = Drug repurposing screens with cells derived from glioblastoma tumor samples (AID 1345199); conditions: GBM patient neurospheres viability, ATP luminescence, 48 h; also: nearly all actives have a fitted effect of over 40% in size; also: potency is read from the fitted curve at half-maximal effect
Summary of the method: (§3)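 Four patient lines of CD133+ GBM neurospheres were screened at several concentrations; hits were retested in those lines plus three slower-growing GBM lines, using 48-hour treatment and ATP-based viability.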

[17] = tested on: astro; test: as above; conditions: viability, ATP luminescence, 48 h; series mostly up to 45.9 µM
Summary of the method: as §3

[18] = biological target: Nuclear receptor subfamily 1 group I member 2 (Rattus norvegicus) (UniProt Q9R1A7); test: qHTS assay for small molecule activators of the rat pregnane X receptor (rPXR) signaling pathway (AID 651751; call rule not given here); conditions: rPXR reporter cells, luciferase (One-Glo), 24 h
Nuclear receptor subfamily 1 group I member 2 (Rattus norvegicus), sequence (Q9R1A7 whole entry, looked up): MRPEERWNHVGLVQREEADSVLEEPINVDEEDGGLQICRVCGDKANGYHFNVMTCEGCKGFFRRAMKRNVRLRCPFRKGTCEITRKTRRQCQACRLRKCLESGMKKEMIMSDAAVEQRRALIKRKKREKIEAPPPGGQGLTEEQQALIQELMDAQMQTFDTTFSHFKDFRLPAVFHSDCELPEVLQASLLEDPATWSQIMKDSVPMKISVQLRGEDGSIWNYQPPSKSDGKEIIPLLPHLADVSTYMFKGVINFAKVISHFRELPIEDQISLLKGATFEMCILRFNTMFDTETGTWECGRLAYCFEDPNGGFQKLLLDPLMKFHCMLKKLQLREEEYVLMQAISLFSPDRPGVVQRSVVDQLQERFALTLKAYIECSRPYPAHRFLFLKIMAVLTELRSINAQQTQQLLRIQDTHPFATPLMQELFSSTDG

[19] = qHTS assay for small molecule activators of the human pregnane X receptor (PXR) signaling pathway (AID 720659; call rule not given here)
[20] = at 45.9 µM (top of the series), tumour line B
[21] = at 45.9 µM (top of the series), tumour line D
[22] = at 46 µM (top of the series), tumour line A
[23] = at 46.1 µM (top of the series), tumour line C

In the case of `CN1C(=O)CC(c2ccccc2)C1=O` (stereo not given), the outcome [1] is reported as “inactive”, the outcome [2] is reported as “inactive” and the outcome [3] is reported as “inactive”. The outcome [4] was “inactive”, the outcome [5] was “inactive” and the outcome [6] was “inactive”. The outcome [7] was “inactive”, the outcome [8] was “inactive” and the outcome [9] was “inactive”. For the same compound, the outcome [10] was “inactive”, the Potency [11] was “inactive” and the outcome [12] was “inactive”. For the same compound, the outcome [13] was “inactive”, the outcome [14] was “inactive” and the outcome [15] was “inactive”. The activity, negative = cell killing [16, 20] was 3.75%, the activity, negative = cell killing [16, 21] was 1.43% and the activity, negative = cell killing [16, 22] was 1.73%. For the same compound, the activity, negative = cell killing [16, 23] was -11.6% and the outcome [17] was “inactive”.

With `CC(=O)Nc1ccccc1` the outcome [1] was “inactive”, the outcome [2] was “inactive” and the outcome [3] was “inactive”. The outcome [4] was “inactive”, the outcome [5] was “inactive” and the outcome [6] was “inactive”. For the same compound, the outcome [7] was “inactive”, the outcome [8] was “inactive” and the outcome [9] was “inactive”. The outcome [10] was “inactive”, the Potency [11] was “inactive” and the outcome [12] was “inactive”. The outcome [13] was “inactive”, the outcome [14] was “inactive” and the outcome [15] was “inactive”. For the same compound, the activity, negative = cell killing [16, 20] was -6.03%, the activity, negative = cell killing [16, 21] was -14.5% and the activity, negative = cell killing [16, 22] was -21.5%. For the same compound, the activity, negative = cell killing [16, 23] was 6.02%, the outcome [17] was “inactive” and the max response [18] was 2.33%. For the same compound, the outcome [19] was “inactive”.

With `CN(C(=O)c1c(O)c2ccccc2n(C)c1=O)c1ccccc1` the outcome [1] was “inactive”, the outcome [2] was “inactive” and the outcome [3] was “inactive”. For the same compound, the outcome [4] was “inactive”, the outcome [5] was “inactive” and the outcome [6] was “inactive”. For the same compound, the outcome [7] was “inactive”, the outcome [8] was “inactive” and the outcome [9] was “inactive”. The outcome [10] was “inactive”, the Potency [11] was “inactive” and the outcome [12] was “inactive”. For the same compound, the outcome [13] was “inactive”, the outcome [14] was “inactive” and the outcome [15] was “inactive”. It also gave an activity, negative = cell killing [16, 20] of -5.78%, an activity, negative = cell killing [16, 21] of -11.8% and an activity, negative = cell killing [16, 22] of -31.5%. For the same compound, the activity, negative = cell killing [16, 23] was -28.1% and the outcome [17] was “inactive”.

With `O=C(c1ccccc1)C(O)c1ccccc1` (stereo not given) the outcome [1] was “inactive”, the outcome [2] was “inactive” and the outcome [3] was “inactive”. The outcome [4] was “inactive”, the outcome [5] was “inactive” and the outcome [6] was “inactive”. For the same compound, the outcome [7] was “inactive”, the outcome [8] was “inactive” and the outcome [9] was “inactive”. The outcome [10] was “inactive”, the Potency [11] was “inactive” and the outcome [12] was “inactive”. The outcome [13] was “inactive”, the outcome [14] was “inactive” and the outcome [15] was “inactive”. It also gave an activity, negative = cell killing [16, 20] of 4.63%, an activity, negative = cell killing [16, 21] of -16.7% and an activity, negative = cell killing [16, 22] of -19%. The activity, negative = cell killing [16, 23] was -3.13%, the outcome [17] was “inactive” and the max response [18] was 4.81% and 0.908%. For the same compound, the outcome [19] was “inactive”.

With `CCOC(=O)[C@H](CCc1ccccc1)N[C@@H](C)C(=O)N1CCC[C@H]1C(=O)O` the outcome [1] was “inactive”, the outcome [2] was “inactive” and the outcome [3] was “inactive”. For the same compound, the outcome [4] was “inactive”, the outcome [5] was “inactive” and the outcome [6] was “inactive”. The outcome [7] was “inactive”, the outcome [8] was “inactive” and the outcome [9] was “inactive”. For the same compound, the outcome [10] was “inactive”, the Potency [11] was “inactive” and the outcome [12] was “inactive”. For the same compound, the outcome [13] was “inactive”, the outcome [14] was “inactive” and the outcome [15] was “inactive”. The activity, negative = cell killing [16, 20] was -10.1%, the activity, negative = cell killing [16, 21] was -16.5% and the activity, negative = cell killing [16, 22] was -13.8%. For the same compound, the activity, negative = cell killing [16, 23] was -21.6% and the outcome [17] was “inactive”.

For `NC(=O)NC1NC(=O)NC1=O` (stereo not given), the outcome [1] was “inactive”, the outcome [2] was “inactive” and the outcome [3] was “inactive”. For the same compound, the outcome [4] was “inactive”, the outcome [5] was “inactive” and the outcome [6] was “inactive”. The outcome [7] was “inactive”, the outcome [8] was “inactive” and the outcome [9] was “inactive”. For the same compound, the outcome [10] was “inactive”, the Potency [11] was “inactive” and the outcome [12] was “inactive”. For the same compound, the outcome [13] was “inactive”, the outcome [14] was “inactive” and the outcome [15] was “inactive”. For the same compound, the activity, negative = cell killing ([16]; at 20 µM (top of the series), tumour line C) was 1.99%, the activity, negative = cell killing ([16]; at 21.2 µM (top of the series), tumour line B) was 4.84% and the activity, negative = cell killing ([16]; at 21.2 µM (top of the series), tumour line D) was -17.3%. For the same compound, the activity, negative = cell killing ([16]; at 21.3 µM (top of the series), tumour line A) was -7.96% and the outcome [17] was “inactive”.

With `CN1CCCN=C1COC(=O)C(O)(c1ccccc1)C1CCCCC1` (stereo not given) the outcome [1] was “inactive”, the outcome [2] was “inactive” and the outcome [3] was “inactive”. For the same compound, the outcome [4] was “inactive”, the outcome [5] was “inactive” and the outcome [6] was “inactive”. For the same compound, the outcome [7] was “inactive”, the outcome [8] was “inactive” and the outcome [9] was “inactive”. For the same compound, the outcome [10] was “inactive”, the Potency [11] was “inactive” and the outcome [12] was “inactive”. The outcome [13] was “inactive”, the outcome [14] was “inactive” and the outcome [15] was “inactive”. It also gave an activity, negative = cell killing [16, 20] of -22.5%, an activity, negative = cell killing [16, 21] of -25.7% and an activity, negative = cell killing [16, 23] of -4.53%. For the same compound, the Potency ([16]; tumour line A) was 11.2 µM (active).

For `Nc1ccc(C(=O)Oc2ccccc2)c(O)c1`, the outcome [1] was “inactive”, the outcome [2] was “inactive” and the outcome [3] was “inactive”. The outcome [4] was “inactive”, the outcome [5] was “inactive” and the outcome [6] was “inactive”. For the same compound, the outcome [7] was “inactive”, the outcome [8] was “inactive” and the outcome [9] was “inactive”. The outcome [10] was “inactive”, the Potency [11] was “inactive” and the outcome [12] was “inactive”. The outcome [13] was “inactive”, the outcome [14] was “inactive” and the outcome [15] was “inactive”. The activity, negative = cell killing [16, 23] was -12.2% and the Potency ([16]; tumour line A) was 11.2 µM (active).

With `COc1ccc(C(=O)N2CCN(CC(=O)N3CCOCC3)CC2)cc1` the outcome [1] was “inactive”, the outcome [2] was “inactive” and the outcome [3] was “inactive”. For the same compound, the outcome [4] was “inactive”, the outcome [5] was “inactive” and the outcome [6] was “inactive”. For the same compound, the outcome [7] was “inactive”, the outcome [8] was “inactive” and the outcome [9] was “inactive”. For the same compound, the outcome [10] was “inactive”, the Potency [11] was “inactive” and the outcome [12] was “inactive”. For the same compound, the outcome [13] was “inactive”, the outcome [14] was “inactive” and the outcome [15] was “inactive”. The activity, negative = cell killing [16, 20] was -0.665%, the activity, negative = cell killing [16, 21] was -14.5% and the activity, negative = cell killing [16, 22] was -23.3%. The activity, negative = cell killing [16, 23] was -11.4% and the outcome [17] was “inactive”.

For `NC(=O)NS(=O)(=O)c1ccc(N)cc1`, the outcome [1] was “inactive”, the outcome [2] was “inactive” and the outcome [3] was “inactive”. The outcome [4] was “inactive”, the outcome [5] was “inactive” and the outcome [6] was “inactive”. The outcome [7] was “inactive”, the outcome [8] was “inactive” and the outcome [9] was “inactive”. For the same compound, the outcome [10] was “inactive”, the Potency [11] was “inactive” and the outcome [12] was “inactive”. The outcome [13] was “inactive”, the outcome [14] was “inactive” and the outcome [15] was “inactive”. It also gave an activity, negative = cell killing [16, 20] of -9.53%, an activity, negative = cell killing [16, 21] of 9.92% and an activity, negative = cell killing [16, 22] of -3.84%. For the same compound, the activity, negative = cell killing [16, 23] was 3.57% and the outcome [17] was “inactive”.
